Reference: the supplement of paper PMC12340641
Where a name gives a salt, the structure may show the parent alone.

Each compound was assayed on HEK293FT dCK*-IKZF1 (assay: relative growth recovery (pomalidomide 10 uM = 100%, DMSO = 0%); higher = more growth rescue (IKZF1 fusion degradation)). Settings: compound concentration: 5 uM; AraC concentration: 0.3 uM; overnight pretreatment + 4 days AraC.
Outline: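 On day 5, whole-well imaging was used to count Hoechst 33342-stained nuclei of HEK293FT cells stably carrying a deoxycytidine kinase–IKZF1 fusion. These cells had received 5 μM compound 2 h after seeding, followed after overnight at 37 °C by a nucleoside suicide substrate at 0.3 μM plus medium for 4 days. Growth recovery was normalised on each plate against a reference degrader and vehicle, which defined 100% and 0%, and values are duplicate means from separate days.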

Row | SMILES | relative growth recovery
1 | Clc1ccc(C(Cn2ccnc2)OCc2c(Cl)cccc2Cl)c(Cl)c1 (stereo not drawn) [Isoconazole nitrate (Travogen)] | -3.42%
2 | CC[C@]1(O)C[C@H]2CN(CCc3c([nH]c4ccccc34)[C@@](C(=O)OC)(c3cc4c(cc3OC)N(C=O)[C@H]3[C@@](O)(C(=O)OC)[C@H](OC(C)=O)[C@]5(CC)C=CCN6CC[C@]43[C@@H]65)C2)C1 [Vincristine Sulfate] | -12.2%
3 | CN1CCN(Cc2ccc(-c3cnc4[nH]cc(-c5ccc6[nH]ccc6c5)c4c3)cc2)CC1 | -11.6%
4 | COc1cccc2c(O)c3c(O)c4c(c(O)c3c(O)c12)=C(O[C@H]1C[C@H](N)[C@H](O)[C@H](C)O1)C[C@](O)(C(=O)CO)C=4 [Doxorubicin HCl] | -13.4%
5 | COc1cc(NC(=O)c2ccc(-c3ccc(Cl)cc3)o2)cc(OC)c1 | 7.22%
6 | CCCCC(=O)OCC(=O)[C@]1(O)Cc2c(O)c3c(c(O)c2[C@@H](O[C@H]2C[C@H](NC(=O)C(F)(F)F)[C@H](O)[C@H](C)O2)C1)C(=O)c1c(OC)cccc1C3=O [Valrubicin] | -11.8%
7 | Oc1c(I)cc(I)c2cccnc12 | -3.46%
8 | CN(C)C(=O)C(CCN1CCC(O)(c2ccc(Cl)cc2)CC1)(c1ccccc1)c1ccccc1 | -0.755%
9 | O=C(Nc1cccc(C(F)(F)F)c1)Nc1ccc(Br)cc1-c1nnn[nH]1 | -2.33%
10 | COc1ccc(-c2ccc3c(N4CCOC[C@@H]4C)nc(N4CCOC[C@@H]4C)nc3n2)cc1CO | -13.8%
11 | CC(=O)[C@@]1(O)C=C(O[C@H]2C[C@H](N)[C@H](O)[C@H](C)O2)c2c(c(O)c3c(O)c4ccccc4c(O)c3c2O)C1 [Idarubicin HCl] | -13%
12 | NC(=O)N1c2ccccc2CC(O)c2ccccc21 (stereo not drawn) [licarbazepine] | 0.095%
13 | CCC(=O)O[C@@H]1CC(=O)O[C@H](C)C/C=C/C=C/[C@H](OC(C)=O)[C@H](C)C[C@H](CC=O)[C@H](O[C@@H]2O[C@H](C)[C@@H](O[C@H]3C[C@@](C)(OC(C)=O)[C@@H](OC(=O)CC)[C@H](C)O3)[C@H](N(C)C)[C@H]2O)[C@H]1OC [Midecamycin Acetate] | 0.995%
14 | COc1cccc2c1C(=O)c1c(O)c3c(c(O)c1C2=O)C[C@@](O)(/C(CO)=N/NC(=O)CCCCCN1C(=O)C=CC1=O)C[C@@H]3O[C@H]1C[C@H](N)[C@H](O)[C@H](C)O1 [Aldoxorubicin] | -14%
15 | Nc1ccc(S(=O)(=O)Nc2cnc3ccccc3n2)cc1 | -1.83%
16 | FC(F)(F)c1cc(NC(=S)Nc2ccc(Br)cc2-c2nnn[nH]2)cc(C(F)(F)F)c1 | -1.23%
17 | CCc1ccc(OCc2ccccc2C(=O)Nc2ccc3nc(C)cc(N)c3c2)cc1 | -14.6%
18 | O=C(Nc1ccc2[nH]ccc2c1)c1ccccc1 | -0.01%
19 | CC(=O)[C@]1(O)Cc2c(O)c3c(c(O)c2[C@@H](O[C@H]2C[C@H](N)[C@H](O)[C@H](C)O2)C1)C(=O)c1ccccc1C3=O [Idarubicin HCl] | -13%

Row | SMILES | relative growth recovery
20 | COc1ccc(NC(=O)c2ccc(-c3ccc(-c4noc(C)n4)cc3C)cc2)cc1N1CCN(C)CC1 | 1.76%
21 | O=[N+]([O-])c1ccc(O)c2ncccc12 | -2.33%
22 | CNCCC(Oc1ccc(C(F)(F)F)cc1)c1ccccc1 (stereo not drawn) [Fluoxetine HCl] | 1.15%
23 | Cc1nnsc1C(=O)Nc1ccc(-n2nc(C(F)(F)F)cc2C(F)(F)F)cc1 | 0.005%
24 | C=C1CCC2[C@](C)(CO)[C@H](O)CC[C@@]2(C)[C@@H]1C/C=C1/C(=O)OC[C@H]1O (stereo partly drawn) [Andrographolide] | -5.34%
25 | Cc1ccc(S(=O)(=O)c2ccc([N+](=O)[O-])o2)cc1 | -12.9%
26 | COc1ccc(C2CC(c3c(O)cc(C)oc3=O)=NCCS2)c(OC)c1 (stereo not drawn) | -10.9%
27 | Oc1cc(O)cc(/C=C/c2ccc(O)c(O)c2)c1 [piceatannol] | -2.98%
28 | Cc1ncsc1-c1ccc(CNC(=O)[C@@H]2C[C@@H](O)CN2C(=O)[C@@H](NC(=O)COCCOCCOc2ccc(-c3ccc4ncnc(Nc5ccc(OCc6cccc(F)c6)c(Cl)c5)c4c3)cc2)C(C)(C)C)cc1 | 19.7%
29 | O=C1N(c2ccccc2)c2ccccc2C1(Cc1ccncc1)Cc1ccncc1 [linopirdine] | -3.48%
30 | CCCCCCCCNC(C)C(O)c1ccc(SC(C)C)cc1 (stereo not drawn) | -0.84%
31 | C[C@H]1O[C@@H](n2cc(F)c(=O)[nH]c2=O)[C@H](O)[C@@H]1O | 0.84%
32 | CC(C)(N)c1nc(-c2ccc(OC(F)(F)F)cc2)c[nH]1 | -3.6%
33 | NC(=O)C(c1ccccc1)(c1ccc(F)cc1)c1ccc(F)cc1 [Senicapoc] | -0.855%
34 | CCCCNC(=O)NS(=O)(=O)c1ccc(C)cc1 | -3.39%
35 | Cc1ccnc(NS(=O)(=O)c2ccc(N)cc2)n1 | 1.5%
36 | CCCCCCCCN=c1ccn(CCCCCCCCCCn2ccc(=NCCCCCCCC)cc2)cc1 [Octenidine Dihydrochloride] | -14.7%
37 | Nc1ccc2cc3ccc(N)cc3nc2c1 | -15%
38 | CCOC(=O)c1ccc(N)cc1 | -2.68%
